Results on 83 compounds are retold here after PubChem BioAssay AID1745847 (National Center for Advancing Translational Sciences (NCATS), 2022).

The campaign covered roughly 2,100 compounds. About 670 (32%) were called active. Another 50% or so got no clear call; they are omitted. The list shows a part of the results. Unmarked numbers belong to inactive results. Calls come from the whole dose curve; as a rule, active = well fitted inhibition curve with a large enough effect; inconclusive = small, poorly fitted or top-dose-only effect; inactive = no such curve, though single readings can be large or run the other way.
% is set by controls: 0 for no effect and ±100 for the full control effect; potency is the fitted concentration of half-maximal effect.

The nature of the experiment: CMV-Luciferase Counterscreen for Inhibitors of ATXN expression. Note: nearly all actives have a fitted effect of over 55% in size. To be noted: HEK-293 CMV-luciferase reporter, luminescence, 24 h; series mostly up to 57.5 µM; activity change, negative = inhibition: at the top concentration. On the technique in general: Counterscreens check selectivity or assay interference.
In the case of `CC1(C(=O)NCc2ccccc2Br)CCN1C(=O)Cc1ccc(-c2ccccc2)cc1` (stereo not drawn), the Potency is 20 µM (active).

In the case of `O=S(=O)(c1ccc2c(c1)OCCO2)N1CCC(c2nc3ccc(Cl)cc3[nH]2)CC1`, the Potency was 3.98 µM (active).

Take `COc1cccc(/C=N/NC(=O)Cn2nc(C)c([N+](=O)[O-])c2C)c1O`: the Potency was 8.91 µM (active).

`COc1ccc(N=Cc2cc3c(cc2O)OC(N)=C(C#N)C3c2ccccc2)cc1` (stereo not drawn): the activity change, negative = inhibition was -22.6% [at 11.4 µM].

As for `CSCC[C@H](NC(=O)OC(C)(C)C)C(=O)N/N=C/c1cccc2cccnc12`, the “activity change, negative = inhibition” value was -26.9%.

`O=C(c1ccc(CS(=O)Cc2ccccc2Cl)o1)N1CCN(c2cccc(Cl)c2)CC1` (stereo not drawn): the Potency is 20 µM (active).

Take `CC(C)(C)c1cc(C(=O)NNc2cc(C(F)(F)F)ccc2Cl)n(Cc2ccccc2)n1`: the “activity change, negative = inhibition” value is 24.6%.

In the case of `COc1cccc(/C=C2/SC(=S)N(CCCC(=O)Nc3ccc(O)cc3)C2=O)c1`, the Potency was 3.16 µM (active).

With `Nc1nc(NCCCN2CCOCC2)nc(Nc2cccc(Cl)c2)c1[N+](=O)[O-]`, the activity change, negative = inhibition is -21.5% [at 11.4 µM].

For the compound `COc1ccc(-n2nc(C(=O)NCC(=O)Nc3cccc(Cl)c3)c3ccccc3c2=O)cc1OC`, the “activity change, negative = inhibition” value is 11.4%.

On to `OC1(c2ccc(Cl)cc2)CCN(Cc2c[nH]c3ccccc23)CC1`, for which the activity change, negative = inhibition was -23.5% [at 11.4 µM].

With `COc1ccc(N2CCN(C(=O)c3cc4c(C)nc5ccccc5c4o3)CC2)cc1`, the Potency is 22.4 µM (active).

`COc1cc(OC)cc(-c2cc3nc(C)c(CCC(=O)O)c(C)n3n2)c1`: the Potency was 1 µM (active).

Turning to `CCN1CCN(c2ccc(S(=O)(=O)N3CCCCC3)cc2NC(=O)/C=C/c2ccc([N+](=O)[O-])cc2)CC1`, the activity change, negative = inhibition is -17.9% [at 11.4 µM].

As for `C=CCc1cccc(/C=N/NC(=O)CCC(=O)Nc2ccc(C)cc2)c1O`, the Potency was 8.91 µM (active).

On to `CCN(CC)c1ccc(/C=N/NC(=O)c2cccc(S(=O)(=O)N3CCOCC3)c2)c(O)c1`, for which the Potency is 0.891 µM (active).

For the compound `Cc1ccc(OCCCC(=O)NNC(=O)c2ccccn2)cc1`, the Potency was 11.2 µM (active).

For the compound `O=C(Nc1ccc(NC(=O)c2ccc(Cl)cc2Cl)cc1)c1cccs1`, the “activity change, negative = inhibition” value is -4.86%.

Regarding `COCCCn1c(-c2ccc(S(=O)(=O)N3CCOCC3)cc2)csc1=Nc1ccccc1`, the Potency was 3.98 µM (active).

In the case of `Cc1ccc(S(=O)(=O)Nc2ccc(O)c3cccnc23)cc1`, the Potency was 28.2 µM (active).

`COc1ccc(NS(=O)(=O)c2ccc(C(=O)Nc3c(C)n(C)n(-c4ccccc4)c3=O)cc2)cc1`: the activity change, negative = inhibition is 0.165% [at 11.4 µM].

Consider `COc1ccccc1-c1ccc2c(c1)C(C)(Cc1cccc(F)c1)C(=O)N2` (stereo not drawn), for which the Potency is 28.2 µM (active).

On to `O=C(CNC(=O)c1ccc(F)cc1)N/N=C/c1cc(Br)ccc1OC(=O)/C=C/c1ccco1`, for which the Potency was 8.91 µM (active).

On to `O=C(Nc1ccc(Br)cc1)c1cccc(OC(=S)N2CCOCC2)c1`, for which the Potency was 2 µM (active).

For the compound `Cc1cccc(NC(=O)c2ccc(S(=O)(=O)N(C)c3ccccc3)cc2)n1`, the Potency is 14.1 µM (active).

On to `CC(C)N(C(=O)COC(=O)c1ccccc1C(=O)c1ccc(Cl)c([N+](=O)[O-])c1)C(C)C`, for which the activity change, negative = inhibition was -18% [at 11.4 µM].

For the compound `CNc1ccc(Br)cc(C(=O)/C=C/c2ccc3c(c2)OCO3)c1=O`, the activity change, negative = inhibition is -5.4% [at 11.4 µM].

For `Cc1cc(C)c2nc(NNC(=O)c3ccc(S(=O)(=O)N4CCc5ccccc5C4)cc3)sc2c1`, the Potency was 3.16 µM (active).

Regarding `C=CCc1cccc(/C=N/NC(=O)c2ccccc2Br)c1O`, the Potency was 10 µM (active).

For the compound `CCCCC(=O)N(C)c1c(CC)nc2c(OCc3ccc(Cl)cc3Cl)cccn12`, the Potency is 3.55 µM (active).

Regarding `CC(C)c1cccc(C(C)C)c1Nc1cn[nH]c1`, the activity change, negative = inhibition was -9.58% [at 11.4 µM].

For the compound `COc1cccc(CNc2nc3cc(-c4ccc(C(=O)N5CCN(C)CC5)cc4)sc3c(=O)n2C)c1`, the Potency was 12.6 µM (active).

Take `Cc1nn(-c2ccccn2)c2c1C(=O)CC(C)(C)C2N=[N+]=[N-]` (stereo not drawn): the activity change, negative = inhibition was -24.8% [at 11.4 µM].

In the case of `Cc1ccc(C)c(N2CCN(C(=O)C34CC5CC(C3)CC(n3nnc(C)n3)(C5)C4)CC2)c1`, the Potency is 11.2 µM (active).

`CCCCOc1ccc(C(=O)NNC(=O)c2cnccn2)cc1OC`: the Potency is 10 µM (active).

For the compound `Cc1cc(=O)[nH]c(N=N/C(=N/Nc2ccccc2C)c2ccccc2)n1`, the Potency is 1.58 µM (active).

For `Cc1ccc2[nH]c(=O)c(CN(CCCN(C)C)C(=O)Nc3cccc(Cl)c3)cc2c1`, the “activity change, negative = inhibition” value is -29.3%.

`CCN(CC)CCn1c2ccccc2c2cnc(N)c(C#N)c21`: the activity change, negative = inhibition is -22.5% [at 11.4 µM].

Take `CC(=O)NC(c1cccs1)c1cc([N+](=O)[O-])c2cccnc2c1O` (stereo not drawn): the Potency is 10 µM (active).

`Cc1cc2oc3cc(NCCC4CCCN4C)ccc3c(=O)c2cc1C` (stereo not drawn): the “activity change, negative = inhibition” value was 108%.

As for `CN1CCN(CCNC(=O)c2ccc3nc(-c4ccc(F)cc4)c(-c4ccc(F)cc4)nc3c2)CC1`, the “activity change, negative = inhibition” value is -29.4%.

In the case of `Nc1nc(N)c2cc(Sc3ccc4ccccc4c3)ccc2n1`, the Potency is 10 µM (active).

As for `O=S(=O)([N-]c1nc2ccccc2nc1-[n+]1ccc(Cc2ccccc2)cc1)c1ccc(Br)s1`, the Potency is 14.1 µM (active).

`COc1ccc(CC2C(=O)NC(C)C(=O)N(C)C3Cc4ccc(cc4)Oc4cc(ccc4O)CC(C(=O)NC(C)C(=O)NC(C)C(=O)N2C)N(C)C3=O)cc1` (stereo not drawn): the Potency is 0.891 µM (active).

Take `CCN(CC)S(=O)(=O)c1cc(NC(=O)C2CCN(c3ncnc4sc(C)c(C)c34)CC2)ccc1Cl`: the “activity change, negative = inhibition” value is 52%.

For the compound `CC1CCCN(S(=O)(=O)c2ccc(C(=O)Nc3nnc(-c4ccccc4Cl)o3)cc2)C1` (stereo not drawn), the Potency is 1.26 µM (active).

As to `Cc1ccc(-c2c(C#N)c(N)n3c(nc4ccccc43)c2C#N)cc1`, the Potency is 7.08 µM (active).

`Cc1ccc(C(=O)N(C)CC(=O)Nc2ccc(Cl)c(C(F)(F)F)c2)cc1S(=O)(=O)N1CCCCC1`: the Potency is 25.1 µM (active).

As to `Cc1ccc(C(=O)N/C(=C/c2ccc(-c3ccc([N+](=O)[O-])cc3)o2)C(=O)NCCCN(C)C)cc1`, the “activity change, negative = inhibition” value is -11.5%.

For `Cc1ccc(/C=C2\SC(=S)N(CCCC(=O)Nc3ccccc3C(=O)O)C2=O)cc1`, the Potency was 2 µM (active).

In the case of `Cc1ccc(OCC(=O)N/N=C/c2cccc3cccnc23)cc1`, the Potency was 20 µM (active).

Turning to `CCc1nc2ccc(C(=O)Nc3cccc(NS(C)(=O)=O)c3)cn2c1N(CC)Cc1cccc(Br)c1`, the Potency was 31.6 µM (active).

Take `COCCNc1nc(-c2cc(C)n(CCc3ccc(OC)cc3)c2C)cs1`: the “activity change, negative = inhibition” value is -10.1%.

In the case of `O=C(CCSc1nc2ccccc2s1)N/N=C/c1c(O)ccc2ccccc12`, the Potency was 7.94 µM (active).

Regarding `CC1CC(C)CN(CCCNC(=O)c2cc3c(s2)-c2ccccc2OC3)C1` (stereo not drawn), the activity change, negative = inhibition was -23% [at 11.4 µM].

Consider `CCCCCn1c(=O)c2ccccc2n2c(CCl)nnc12`, for which the Potency is 25.1 µM (active).

Take `CCOC(=O)c1c(-c2ccccc2)oc2ccc(OCC(=O)NN)cc12`: the Potency is 28.2 µM (active).

For `OC[C@@H]1CN(Cc2ccc(-c3ccccc3)cc2)C[C@H](n2cnc3c(Nc4ccccc4)ncnc32)O1`, the Potency was 12.6 µM (active).

Turning to `CC1=CC(C)(C)Nc2ccc(OC(=O)CN3C(=O)c4cccc5cccc(c45)C3=O)cc21`, the Potency was 15.8 µM (active).

For the compound `CCCCN(C=O)c1c(CC)nc2ccc(C(=O)Nc3cc(-c4ccccc4)ccc3OC)cn12`, the Potency was 22.4 µM (active).

Take `CCCCc1ccc(NC(=O)N2CCN(c3cc(C)nc4ccccc34)CC2)c(C)c1`: the Potency is 12.6 µM (active).

For `FC(F)(F)c1ccc(N2CCN(c3cc(-c4ccccc4)nc4ncnn34)CC2)nc1`, the Potency was 1.58 µM (active).

Take `CCC(=O)OC1(C(C)=O)CCC2C3CCC4=CC(=O)CCC4(C)C3CCC21C` (stereo not drawn): the “activity change, negative = inhibition” value was -21.7%.

Take `CC[n+]1ccccc1/C=C1\Sc2ccc(C)cc2N1C`: the Potency is 6.31 µM (active).

For the compound `Cc1cc(Cl)ccc1-c1cc2nc(NCCCN(C)C)n(C)c(=O)c2s1`, the activity change, negative = inhibition was 5.92% [at 11.4 µM].

For the compound `CCCc1cnc(NCCNCC(O)COc2ccc(Cl)c(Cl)c2)nc1` (stereo not drawn), the Potency was 31.6 µM (active).

With `N#CC1=C(N)N2C(=C(C#N)C1c1ccc(Br)cc1)Nc1ccccc12` (stereo not drawn), the Potency is 0.631 µM (active).

In the case of `CC(=NNC(=O)c1ccncc1)c1ccc2ccccc2c1O`, the Potency is 0.794 µM (active).

`CC(C)C(=O)NC(c1cccc([N+](=O)[O-])c1)c1ccc2cccnc2c1O` (stereo not drawn): the Potency is 2.82 µM (active).

With `O=[N+]([O-])c1cc(O)c2ncccc2c1`, the Potency is 3.16 µM (active).

For the compound `Cc1ccc2nc(-c3ccccc3)nn2c1`, the Potency is 2 µM (active).

With `O=c1nc(N/N=C/c2ccccn2)cn[nH]1`, the Potency is 14.1 µM (active).

For the compound `COc1ccc(-n2c(-c3ccc(Cl)cc3)c[n+]3c2CCCCC3)cc1`, the Potency was 12.6 µM (active).

For the compound `CNc1ccccc1C(=O)OC(C)C(=O)Nc1ccc(Cl)cn1` (stereo not drawn), the activity change, negative = inhibition was 94.6% [at 11.4 µM].

As for `C[C@@H]1C[C@@H]2O[C@H]2/C=C\C=C\C(=O)Cc2c(Cl)c(O)cc(O)c2C(=O)O1`, the activity change, negative = inhibition is 25.3% [at 11.4 µM].

For `COc1ccccc1C(=O)NNC(=S)NC(=O)c1ccco1`, the Potency was 7.94 µM (active).

As for `Cc1cc(N2CCN(c3nc(-c4ccccc4)cs3)CC2)c2ccccc2n1`, the Potency is 3.55 µM (active).

For the compound `O=C(Nc1nc(NC(=O)c2ccco2)n(-c2ccccc2)n1)c1ccccc1`, the Potency was 6.31 µM (active).

With `Cc1cc(Oc2ccc(Cl)cc2)nc(-c2ccccn2)n1`, the “activity change, negative = inhibition” value was -22.3%.

`Cn1c(SCC(=O)Nc2cc(Cl)cc(Cl)c2)nnc1-c1ccc2nonc2c1`: the activity change, negative = inhibition is -10.7% [at 11.4 µM].

`Oc1cccc(C(Nc2nccs2)c2ccc3cccnc3c2O)c1` (stereo not drawn): the Potency is 2.82 µM (active).

With `CCn1c2ccccc2c2cc(NC(=O)COC(=O)Cc3cn4ccsc4n3)ccc21`, the activity change, negative = inhibition is 33.4% [at 11.4 µM].

On to `CN(C)CCNc1ccc(CO)c2sc3ccc(O)cc3c(=O)c12`, for which the Potency is 0.631 µM (active).
